Compounds with a hit are over-represented: about 6.2% of the library has one in this group of screens.
VP16 counter: counter-screen for ROR gamma inhibitors: Gal4-VP16 reporter | Drosophila S2 Gal4-VP16 UAS-luciferase, luminescence, 20 h | Potency, µM (doses to about 53.6 µM), inactives show top-dose activity, negative = inhibition, actives largely listed as inhibitors | actives 3.5% (n = 310,000);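 note: Gal4-VP16 expression switched on by copper sulfate through the metallothionein promoter; nearly all actives have a fitted effect of over 50% in size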
RORgamma inh: inhibitors of mouse ROR gamma transcriptional activity; P51450; Drosophila S2 Gal4-RORgamma UAS-luciferase reporter, 20 h; Potency, µM (series often up to 53.6 µM), inactives show at the top dose activity change, negative = inhibition, actives largely listed as inhibitors; actives 5.4% (n = 310,000); AID 2551; note: nearly all actives have a fitted effect of over 60% in size
Target sequence (P51450 whole entry, looked up, the tested form may be a part): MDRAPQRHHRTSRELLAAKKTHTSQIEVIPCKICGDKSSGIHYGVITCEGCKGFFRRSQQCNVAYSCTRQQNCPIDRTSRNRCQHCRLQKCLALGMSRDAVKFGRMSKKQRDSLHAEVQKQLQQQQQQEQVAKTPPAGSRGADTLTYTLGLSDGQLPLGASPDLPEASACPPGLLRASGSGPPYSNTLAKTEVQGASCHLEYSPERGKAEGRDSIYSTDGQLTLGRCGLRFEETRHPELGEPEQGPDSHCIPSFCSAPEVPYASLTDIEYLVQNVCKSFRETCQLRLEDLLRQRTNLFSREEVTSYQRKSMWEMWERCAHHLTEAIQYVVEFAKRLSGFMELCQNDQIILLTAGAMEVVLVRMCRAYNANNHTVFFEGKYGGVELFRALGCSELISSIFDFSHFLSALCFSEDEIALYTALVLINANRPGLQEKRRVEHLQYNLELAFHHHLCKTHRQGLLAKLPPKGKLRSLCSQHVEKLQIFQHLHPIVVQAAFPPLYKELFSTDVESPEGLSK
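Compounds are pin-transferred onto Drosophila Schneider cells expressing a copper-inducible Gal4–ROR gamma transactivation domain fusion. After 1 hr, copper sulfate is added to 700 uM final; luciferase is read 20 hr later.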
Luc counter: Kinase-Glo luciferase inhibition (counter-screen) | Kinase-Glo luciferase, ATP luminescence, 8 min | Potency, µM (top dose mostly 38.3 µM), without a hit: at the top dose activity change, negative = inhibition, actives largely listed as inhibitors | actives 0.28% (n = 200,000) | AID 1379; note: nearly all actives have a fitted effect of over 60% in size
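Inhibition of Kinase-Glo luciferase light generation was assessed at 10 uM ATP in pH 7.2 imidazole buffer, with luminescence measured after eight minutes at ambient temperature.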
An asterisk follows results filed as active; ? = inconclusive; / = not tested or not shown; [ ] = remark or other dose. Calls come from the whole dose curve; as a rule, active = well fitted curve in the direction sought with a large enough effect; inconclusive = small, poorly fitted or top-dose-only effect, or another doubt; inactive = no such curve, though single readings can be large; an effect the other way counts as inactive or inconclusive. % is set by controls: 0 for no effect and ±100 for the full control effect; potency is the fitted concentration of half-maximal effect.

SMILES	VP16 counter	RORgamma inh	Luc counter
C=C(C)Cn1c(CCn2c3ccccc3c3ccccc32)n[nH]c1=S	1µM*	?	4%
O=C(c1ccc2c3c(cccc13)CC2)C1CCCN(Cc2ccccn2)C1 (stereo not given)	11µM*	3.5µM*	-1%
CCCC[C@@H]1CNC(=S)N1CCc1cccc2ccccc12	4.5µM*	1.6µM*	/
O=C(O)c1cc(-c2ccc(Cl)cc2)n(-c2ccc(F)cc2)n1	-8%	-1%	/
CCc1nc(SCC(=O)N2c3ccccc3CC2C)c2c(C)c(C)sc2n1 (stereo not given)	?	37%	0%
COc1ccc(/C(C)=N/N=C(N)N)c(OC)c1	-4%	-5%	/
COc1ncc2ncc(=O)n(CCC#N)c2n1	-16%	-24%	-1%
Cc1ccc(C)n1-c1ccc(-c2nnc3n2CCCCC3)s1	6%	-9%[10 µM]	-6%
COc1cccc(-n2ccnc2SCC(=O)N2CCCc3ccccc32)c1	2%	-13%	-4%
Cc1ccc(Nc2c(-c3ccccn3)nc3cccc(C)n23)cc1	?	4.5µM*	-1%
C=CC[C@@](C(C)=O)(C(=O)OC)C(NC(=O)OC)c1ccccc1 (stereo not given in full)	-11%	-23%	1%
CCOC(=O)c1c(C)c(C(=O)Nc2ccc(F)cc2)c(C)n1C	5%	16%	3%
OCC(O)C(O)C(O)C(O)CO (stereo not given)	-4%	10%	4%[39.9 µM]
COc1cccc([C@@H]2Oc3ccc(OC)cc3C(=O)[C@H]2OC(=O)NCCc2ccc(OC)c(OC)c2)c1	?	?	-1%
CCOc1ccc(-c2nnc(NC(=O)CCCOc3cccc(C)c3)o2)cc1	?	6.3µM*	-8%
C/C(=N\NC(=O)c1ccc(F)cc1)c1ccc(N2CCOCC2)cc1	-3%	-21%	5%
COc1cc(-c2noc(C3CCCN(C(=O)c4c(F)cccc4F)C3)n2)cc(OC)c1OC (stereo not given)	2%	3%	/
O=C(CNc1ccc(F)cc1)N/N=C/C1CC=CCC1 (stereo not given)	-1%	-7%	0%
Cc1cccc(-n2c(=S)[nH]c3c(oc4ccccc43)c2=O)c1	4.5µM*	2.8µM*	-3%
O=C(NC(=S)Nc1ccc2ncccc2c1)c1ccccc1	-21%	?	-1%
CC1(C)CCc2c([nH]c3ccccc3c2=O)O1	9%	-34%	-1%
O=C(Oc1ccc(Br)cc1C(=S)N1CCOCC1)c1ccc(F)cc1	-3%	-6%	/
COc1cc(NC(=S)NC(C)(C)C)c(OC)cc1Cl	?	5µM*	-2%
CN(C)C(=O)CSc1nnc(-c2ccncc2)n1Cc1ccco1	-14%	20%	-1%
Cc1ccc(NC(=S)NCc2ccc(Cl)cc2)c(OC(F)F)c1	5µM*	6.3µM*	/
SMILES	VP16 counter	RORgamma inh	Luc counter
CC(C)(C)N/N=C1\CC(c2ccccc2)Oc2ccccc21 (stereo not given)	-20%	226%	/
COCCn1c(N)c(C(=O)OCc2ccccc2)c2nc3ccccc3nc21	14µM*	?	8%
COc1ccc(-c2n[nH]c(=S)n2-c2ccc3c(c2)OCCO3)cc1	?	2.8µM*	-3%
C/C(=N\OCc1nc2ccccc2c(=O)n1/N=C/c1cc(C)cc([N+](=O)[O-])c1O)c1ccccc1	-4%	7%	/
O=C(CCN1CCN(C(c2ccccc2)c2ccccc2)CC1)N/N=C/c1ccc(O)cc1	19%	-7%	-2%
O=C(c1cc(NC(=O)C23CC4CC(CC(C4)C2)C3)cc(NC(=O)C23CC4CC(CC(C4)C2)C3)c1)N1CCCCC1	0%	33%	1%
Cc1cccc(NC(=S)NC(=O)c2cc(-c3ccccc3)nc3ccccc23)c1	5.6µM*	2µM*	6%
Cc1c(Cl)cccc1NC(=S)N=Nc1c(O)n(CN2CCOCC2)c2ccccc12	5µM*	1.8µM*	1%
c1ccc(-n2cc(CNCCc3cscn3)c(-c3ccc4c(c3)OCO4)n2)cc1	5%	-18%	0%
COc1cc(-c2n[nH]c(=S)n2-c2cccc(C(F)(F)F)c2)cc(OC)c1OC	2%	24%	-2%
Brc1ccc2c(c1)OCCOCCOc1cc(Br)ccc1OCCOCCOCCO2	16%[0.365 µM]	?	5%
CC(O)CCC(=O)NNC1CC(=O)N(c2ccccc2)C1=O (stereo not given)	-6%	-1%	/
O=C(Nc1nnc(-c2ccc3c(c2)CCCC3)o1)c1c(F)cccc1F	4.5µM*	0.5µM*	7%
COC(=O)c1ccc(C(NC(=O)OCc2ccccc2)/C(=C/[C@@H](C)C(=O)NCc2ccc(-c3ccccc3)cc2)c2cccnc2)cc1 (stereo not given in full)	2%	9%	-4%
O=c1c2sccc2[nH]c(=S)n1-c1ccccc1	3.5µM*	?	/
CC1(C)C2CCC1(C)C(Nc1ccccc1)C2 (stereo not given)	-8%	2%	/
CCOC(=O)c1ccc(COC(=O)c2ccc3c(c2)-c2ccccc2C3=O)cc1	-3%	0%	-2%

Bioassay records: PubChem BioAssay, National Center for Advancing Translational Sciences (NCATS)
